Assay outcomes deposited in PubChem BioAssay by several laboratories.
CHT inh – inhibits the human high affinity choline transporter; 310,000 tested, 0.86% active; CHT-expressing cells, membrane potential dye, choline response; hits give low values; AID 488975; B-score at 10 µM; Q9GZV3;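 active = B-score over 3 SD under the library average, and starting fluorescence ratio not unusually high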;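 also: choline stimulus applied at its EC90 after an EC20 pre-addition; B-score computed on integrated fluorescence ratio after choline addition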
EP2 antag – inhibitors of human EP2 prostaglandin E2 receptor; C6 glioma cells expressing human EP2, cAMP TR-FRET; cells stimulated with saturating PGE2; inhibition, % at 25 µM; 260,000 tested, 0.52% active;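 active = percent inhibition above 40 after rounding to a whole number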;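 also: rat C6 glioma host cells with rolipram phosphodiesterase inhibitor present; the protocol text gives 20 µM as final concentration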
Target sequence (P43116 whole entry, looked up): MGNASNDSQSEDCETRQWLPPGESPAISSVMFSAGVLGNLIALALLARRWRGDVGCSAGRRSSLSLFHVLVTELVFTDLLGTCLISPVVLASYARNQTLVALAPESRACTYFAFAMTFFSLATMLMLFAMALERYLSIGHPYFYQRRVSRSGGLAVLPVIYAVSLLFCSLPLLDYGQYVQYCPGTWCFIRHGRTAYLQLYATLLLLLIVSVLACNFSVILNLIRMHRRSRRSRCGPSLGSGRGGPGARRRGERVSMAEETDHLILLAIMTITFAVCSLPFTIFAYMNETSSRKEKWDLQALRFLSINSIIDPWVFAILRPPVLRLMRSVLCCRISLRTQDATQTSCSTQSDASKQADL
CHT PAM – allosterically activates the human high affinity choline transporter | Q9GZV3 | CHT-expressing cells, membrane potential dye, choline EC20; hits give high values; LV-AA mutant CHT in HEK293 cells | B-score at 10 µM | 310,000 tested, 0.49% active | AID 488977;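 active = initial fluorescence not abnormally high and integrated response B-score, plate-corrected, over 3 SD above library mean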
EP2 modulator – modulates human prostaglandin E2 receptor EP2 signaling; P43116; EP2-expressing cells, cAMP HTRF FRET, PGE2 co-stimulation; induction, % at 25 µM; 260,000 tested, 0.83% active; AID 940;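 active = compounds whose cAMP rise, as percent of the full-agonist control response, exceeds 60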;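 also: rat C6 glioma line stably carrying human EP2 under a CMV promoter; the protocol text gives 20 µM as final concentration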
A number is an active result; . = inactive; / = not tested or not shown; ! = a repeat was not active. The list is not random: actives were taken first. Their share in the collection is about 2%.

SMILES	CHT inh	EP2 antag	CHT PAM	EP2 modulator
CCOC(=O)C[C@H]1c2ccccc2S(=O)(=O)N1Cc1cc(OC)c(OC)c(OC)c1	.	.	.	/
CCCn1c(N(C)Cc2ccccc2)nc2c1c(=O)n(C)c(=O)n2C	/	.	/	.
COc1ccc(-n2c(SCc3nc4ccccc4c(=O)[nH]3)nc3ccccc3c2=O)cc1	/	.	/	.
CC1=NN(C(=O)c2ccncc2)C(=O)[C@@H]1N=Nc1ccc2ccccc2c1	/	58.2	/	.
CCN1C(=O)NC(=O)/C(=C/c2cc(C)n(CCOC)c2C)C1=O	/	.	/	.
CCN1CCOC(CC(=O)Nc2ccc([N+](=O)[O-])cc2)C1=O (stereo unspecified)	.	.	.	.
CCN1CCOC(CC(=O)Nc2cccc(C)c2)C1=O (stereo unspecified)	/	.	/	69.2
CC(C)(C)C1=NN(CC(=O)NC2CCCC2)C(=O)c2cc3ccccc3n2C1	/	/	/	.
CCCn1c(=O)[nH]c(=O)c2c1nc(-c1ccc(OC(F)F)c(OC)c1)n2CCOC	.	.	.	.
COc1ccc2c(c1)cc(C)c1nn(CC(=O)Nc3cccc(C)n3)c(=O)n12	/	/	/	.
CCn1c(=O)n(CC(=O)Nc2cccc3ncccc23)c2cccnc21	/	/	/	.
CCOC(=O)Cn1c2ccccc2c2nc3ccccc3nc21	.	.	.	.
C=C[C@]1(C)C[C@H](OC(=O)CO)[C@]2(C)C3C(=O)CC[C@]3(CC[C@H]2C)[C@H](C)[C@H]1O (stereo partly specified)	/	56	/	.
Cc1ccc2n1CCN(C(=O)c1cc(-c3ccccn3)n[nH]1)C2C(C)C (stereo unspecified)	/	.	/	.
Cn1c(COc2ccc(Cl)cc2)nnc1SCC(=O)N1CCCCC1	/	.	/	.
CCOc1c(Br)cc(C(N)=O)cc1OCc1ccccc1	.	.	.	62.2
COC(=O)c1c(NC(=O)CSc2nc3ccccc3c(=O)n2Cc2ccco2)sc(C)c1C	.	.	.	.
C/C(N[O-])=C(\C)[N+]([O-])=[Co].CC(=N\[O-])/C(C)=N/[O-].O[C@@H]1[CH-]CCCC1.c1ccncc1	/	43.4	/	.
O=C(Nc1cccc(Cl)c1N1CCCC1)c1cc2ccccc2o1	.	.	.	.
CCCC(=O)O[C@]1(C(=O)COC(C)=O)CC[C@H]2[C@@H]3C[C@H](F)C4=CC(=O)C=C[C@]4(C)[C@@]3(F)[C@@H](O)C[C@@]21C	-5.04	.	.	.
O=S(=O)(c1ccc(Br)cc1)N1CCCc2ccccc21	.	/	.	/
O=C(NCc1ccc(Cl)cc1)c1n[nH]c([N+](=O)[O-])c1Cl	-8.52	.	.	.
CCC(c1nnnn1Cc1ccco1)N(Cc1cc2cc(C)ccc2[nH]c1=O)C1CCCCC1 (stereo unspecified)	/	.	/	.
O=C(O)c1cccc(Cn2c(Cl)c(/C=N/NC(=O)c3ccc(O)cc3)sc2=O)c1	.	.	.	61.4
Cc1nn2c(C(F)(F)F)c3c(nc2c1-c1ccccc1)CCC3	.	.	.	62.0
SMILES	CHT inh	EP2 antag	CHT PAM	EP2 modulator
COC(=O)c1nnn(-c2ccccc2)c1N	.	.	.	.
COc1ccc(-c2[nH]ncc2N=Nc2ccccc2)cc1	.	.	.	61.6
CC(=O)Nc1cccc(NC(=O)CSc2ncc(-c3ccc(Cl)cc3)n2Cc2ccco2)c1	.	41	.	.
CCc1cc2cc(C)cc(C)c2nc1SCC(=O)NCc1ccc2c(c1)OCO2	/	.	/	70
NCC(O)c1ccc(O)c(O)c1 (stereo unspecified)	/	.	/	66.4
O=C(NC(=S)NCCN1CCOCC1)c1ccccc1Cl	.	.	.	64
COCCSc1nc2c(c(=O)n(C)c(=O)n2C)n1Cc1ccc(Cl)cc1	/	.	/	.
Cc1cc(C)c2c(C)nn(-c3ccccc3)c2n1	.	.	.	.
O=C(Cn1nc(-c2cccs2)n(-c2ccncc2)c1=O)N1CCCCC1	/	.	/	.
COC(=O)CSC1=NS(=O)(=O)c2ccccc21	.	114.2	.	.
O=C(CCl)N1c2ccccc2CCc2ccccc21	.	/	.	/
O=C(Nc1ccccc1Cl)C1(c2ccccc2)CC1(Cl)Cl (stereo unspecified)	.	.	.	62
N#C/C(N=Nc1ccccc1O)=N\Nc1ccccc1O	-10.8	/	.	/
c1ccc(CN2CCN(Cc3cccnc3)CC2)nc1	/	.	/	.
CCOC(=O)Cn1c(C(F)(F)F)nc2nc(Cl)c(Cl)nc21	/	40	/	.
CCOC(=O)c1c(CSc2ccccc2)n(C)c2cc(Br)c(O)c(CN(C)C)c12	.	.	.	.
CCOc1ccc2nc(NC(=O)CSc3nnc(-c4ccc(C)cc4)o3)sc2c1	/	.	/	.
Cc1cc(C(=O)OCC(=O)NCc2ccco2)c(C)n1-c1ccc(F)cc1	-6.27	.	.	.
Cn1c(SCC(=O)Nc2cccc(Cl)c2)nnc1-c1cccs1	/	.	/	.
CN1CCN(c2ccc(NC(=O)COc3ccccc3[N+](=O)[O-])cc2)CC1	.	.	.	.
CC(C)(C)c1ccc(OCC(=O)Nc2ccc(C(=O)Nc3ccccc3C(=O)O)cc2)cc1	.	/	.	/
O=C(c1cc2sccc2n1Cc1ccccc1)N1CCc2ccccc21	.	.	.	64
CCCCCCCCCn1c2c(c(=N)c3c1CCC3)CCCC2	/	.	/	.
Cc1cc(C(=O)CSc2nn3c(=O)c(C(C)(C)C)nnc3s2)c(C)n1-c1ccc(F)cc1	.	44.3	.	.
Fc1ccc(C2CC(c3ccco3)=Nc3ccccc3S2)cc1 (stereo unspecified)	.	.	.	62
SMILES	CHT inh	EP2 antag	CHT PAM	EP2 modulator
CCC(c1nnnn1C(C)(C)CC)N1CCN(Cc2ccc3c(c2)OCO3)CC1 (stereo unspecified)	/	.	/	.
c1ccc(COc2ccccc2-c2nc3cnccn3c2NC2CCCC2)nc1	/	/	/	.
O=C(Nc1cccc2ccccc12)N1CCCN(c2c(Cl)cncc2Cl)CC1	.	41	.	.
CCOC(=O)CNc1c(-c2ccc(O)cc2)nc2ccc(Cl)cn12	.	.	.	.
COc1cc(CNc2n[nH]c3nc(C)cc(C(F)(F)F)c23)cc(OC)c1	/	.	/	.
Cc1cc(=O)oc2c(CN(C)Cc3ccccc3)c(O)ccc12	.	/	.	.
COc1ccccc1NC(=O)CSc1nc(C2CCCCC2)nc2ccccc12	/	.	/	78.6
N#CCn1cc(/C=C2\C(=O)NC(=O)N(c3ccc(Cl)cc3)C2=O)c2ccccc21	/	84.3	/	.
Clc1ccccc1-c1ncnc2ccc(Br)cc12	.	.	.	63.8!
CC(=O)NC(Cc1ccc(C(C)C)cc1)C(=O)NC1CCN(C(=O)c2cccc(C)c2)CC1 (stereo unspecified)	.	.	.	.
CC(C)N1CCN(c2ccncc2S(=O)(=O)N2CCCCC2)CC1	/	41.4	/	.
CC1=NOC(=O)/C1=C/c1ccc2c(c1)OCO2	.	61	.	.
